Molecules are shown by their SMILES. Calls of active or inactive are those of the source. How the source made its calls: active means hit-call score of the fitted dose curve at least 0.9, where 1 is the maximum; inactive means score below 0.9.

Three compounds from PubChem BioAssay (EPA / NIEHS) can be followed below.

One assay can be described thus: CEETOX_H295R_CORTIC: CeeTox H295R High-throughput Steroidogenesis Assay for Corticosterone (CORTIC) (AID 2283437).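 Further: corticosterone secreted into medium quantified by mass spectrometry.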 Particulars: actives raise or lower the signal. The method, boiled down: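 Corticosterone secreted into medium is measured by reverse-phase HPLC with tandem MS following liquid-liquid extraction. Cells are forskolin-stimulated (10 uM, 48 h) before 48 h test exposure; activity fitted in both directions against DMSO.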
With `CCOC(=O)C1=NN(c2ccc(Cl)cc2Cl)C(C)(C(=O)OCC)C1` (stereo not given), the result was inactive.
Turning to `CN(C)c1ccc2nc3ccc(=[N+](C)C)cc-3sc2c1`, the call was inactive.
Take `C=CC(=O)OCCCCCCOC(=O)C=C`: the compound was classed as inactive.

The next assay is described as follows: CEETOX_H295R_CORTISOL: CeeTox H295R High-throughput Steroidogenesis Assay for Cortisol (AID 2283438).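 Further: cortisol secreted into medium quantified by LC-MS/MS.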 Particulars: actives raise or lower the signal. The procedure, abridged: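 Forskolin 10 uM 48 h prestim → test cmpd in DMSO (0.1% final) 48 h → medium MTBE-extracted → LC-MS/MS cortisol vs 7-pt std curve. Gain/loss of signal fitted vs DMSO. MTT viability in same wells.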
Take `CCOC(=O)C1=NN(c2ccc(Cl)cc2Cl)C(C)(C(=O)OCC)C1` (stereo not given): the outcome was inactive.
Same read-out and setting: with `CN(C)c1ccc2nc3ccc(=[N+](C)C)cc-3sc2c1` the entry was “inactive”; with `C=CC(=O)OCCCCCCOC(=O)C=C`, “inactive”.

The nature of the next assay: CEETOX_H295R_DOC: CeeTox H295R High-throughput Steroidogenesis Assay for DOC (AID 2283439). The conditions noted are these: actives raise or lower the signal. The method, boiled down: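 Readout: 11-deoxycorticosterone in culture medium by reverse-phase C18 HPLC with ESI+ tandem MS after MTBE extraction. Cells: H295R, forskolin-primed (10 uM, 48 h), chemical-treated 48 h; DMSO 0.1% final. Activity fitted bidirectionally versus DMSO.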
Consider `CCOC(=O)C1=NN(c2ccc(Cl)cc2Cl)C(C)(C(=O)OCC)C1` (stereo not given), for which the outcome was inactive.
As to `CN(C)c1ccc2nc3ccc(=[N+](C)C)cc-3sc2c1`, the AC50 was 0.598 µM (active).
On to `C=CC(=O)OCCCCCCOC(=O)C=C`, for which the outcome was inactive.

The nature of another assay: CEETOX_H295R_ESTRADIOL: CeeTox H295R High-throughput Steroidogenesis Assay for Estradiol (AID 2283440).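 Further: estradiol secreted into medium quantified by LC-MS/MS after dansyl derivatisation.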 Particulars: actives raise or lower the signal. The method, boiled down: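 Following OECD 456 with minor changes, H295R cells received 10 uM forskolin for 48 h and then test chemical for 48 h. Hormone output was read by HPLC-MS/MS, with cytotoxic concentrations diluted until MTT viability reached ≥70%.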
Take `CCOC(=O)C1=NN(c2ccc(Cl)cc2Cl)C(C)(C(=O)OCC)C1` (stereo not given): the compound was classed as inactive.
Consider `CN(C)c1ccc2nc3ccc(=[N+](C)C)cc-3sc2c1`, for which the compound was called inactive.
With `C=CC(=O)OCCCCCCOC(=O)C=C`, the outcome was inactive.

The next assay in a line: CEETOX_H295R_ESTRONE: CeeTox H295R High-throughput Steroidogenesis Assay for Estrone (AID 2283441).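 Further: estrone secreted into medium measured by LC-MS/MS after dansyl derivatization.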 The conditions noted are these: actives raise or lower the signal. The procedure, abridged:
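H295R cells prestimulated 48 h with 10 uM forskolin, then exposed 48 h to chemicals in 0.1% DMSO final; estrone in medium extracted with MTBE, dansyl-derivatized, quantified by HPLC-MS/MS; bidirectional fitting versus DMSO, viability by MTT.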
On to `CCOC(=O)C1=NN(c2ccc(Cl)cc2Cl)C(C)(C(=O)OCC)C1` (stereo not given), for which the outcome was inactive.
Same read-out and setting: with `CN(C)c1ccc2nc3ccc(=[N+](C)C)cc-3sc2c1` the entry was “inactive”; with `C=CC(=O)OCCCCCCOC(=O)C=C`, “inactive”.

One may read the AC50 as the midpoint of the concentration-response curve, whichever way the signal moves.
